Measurements: PubChem BioAssay AID651812 (National Center for Advancing Translational Sciences (NCATS), 2012)
Hit rate of the full screen: of about 2,100 compounds, about 650 (31%) were called active. Not shown: some 16% with an inconclusive outcome. Calls come from the whole dose curve; as a rule, active = well fitted inhibition curve with a large enough effect; inconclusive = small, poorly fitted or top-dose-only effect; inactive = flat fitted curve, though single readings scatter. The list shows a part of the results.

experiment: qHTS for inhibitors of Vif-A3G interactions: Cherry picks; conditions: HeLa A3G-eYFP + Vif (tagged APOBEC3G with the HIV-1 protein that degrades it), 24 h; Potency: eYFP fluorescence increase; series mostly up to 36.9 µM; activity, negative = fluorescence increase: at the top concentration; note: nearly all actives have a fitted effect of over 80% in size; for activity, negative = fluorescence increase: % of control where 0% means no effect
From the text: The recent discovery and characterization of host restriction factors, which provide a potent defense to invading retroviruses, has provided new targets for antiviral drug development. APOBEC3G (A3G) and APOBEC3F (A3F) are potent cytidine deaminases that block HIV-1 replication; HIV-1 expresses the Vif protein, which counteracts A3G and A3F by binding to them and inducing their proteasomal degradation. The Vif-A3G and Vif-A3F interactions provide two potential targets for development of small molecules which can interfere with the ability of Vif to degrade A3G or A3F. […] To identify inhibitors that can interfere with Vif mediated degradation of A3G and A3F, we have developed Hela cell lines that stably express A3G or A3F tagged with eYFP at the C-terminal end (A3G-eYFP or A3F-eYFP, respectively) and Vif. In the absence of an inhibitor, Vif induces degradation of A3G-eYFP and A3F-eYFP, and the cells are not fluorescent. In the presence of an inhibitor, it is expected that Vif will be unable to degrade A3G-eYFP and/or A3F-eYFP, resulting in an increase in yellow fluorescence. In this assay, Vif A3G was screened against the cherry picks ordered from the MLSMR. NIH Chemical Genomics Center [NCGC] NIH Molecular Libraries Probe Centers Network [MLPCN] MLPCN Grant: MH093245 Assay Submitter (PI): Vinay Pathak, National Cancer Institute
A3G-Vif cells were harvested from T225 flask and resuspended in phenol free OPTI-MEM medium with 5% FBS. Then 5 uL of 140,000 cells/mL resuspended cells was dispensed into each well of low base Aurora COC 1,536-well plates (black walled, clear bottom) using a Multidrop Combi dispenser. After overnight culture at 37 deg C with 5% CO2, a total of 23 nL of compounds at 5 selected concentrations from the NPC or positive control (2 mM stock of MG132) in DMSO was transferred to each well of the assay plate using a pintool (Kalypsys, San Diego, CA), and the plates were further incubated at 37 deg C with 5% CO2 for 24 hours. After that, the plates were measured on Acumen Explorer (TTP Lab Tech). The fluorescence was detected by 488 nm/Ex and […].
Potency is the fitted concentration of half-maximal effect.

activity, negative = fluorescence increase, inactive:
CC(C)(C)C(=O)Nc1sc2c(c1C#N)CCN(Cc1ccccc1)C2 -0.815% [at 46.1 µM]
NNC(=S)Nc1c(F)cc(F)cc1Br 2.31% [at 46.1 µM]
COc1cc(C=C2CCCC(=Cc3ccc(OCC4CO4)c(OC)c3)C2=O)ccc1OCC1CO1 (stereo not drawn) -3.47%
CN(CC(=O)Nc1ccc(Cl)c(C(F)(F)F)c1)C(=O)c1ccc(S(=O)(=O)N2CCOCC2)cc1 -0.993%
COc1ccc(C2=NOC(C(=O)NCc3ccc(F)cc3)C2)cc1OC (stereo not drawn) -2.75%
O=C1OCC2=C1C(c1ccc3c(c1)OCO3)c1cc3c(cc1O2)OCO3 (stereo not drawn) -11.2%
C=CCOc1ccc2nc(NC(=O)OC)[nH]c2c1 -9.73%
CCOc1ccc(C(=O)COC(=O)Cc2n[nH]c(=O)c3ccccc23)cc1 -3.45%
COc1ccc(OC)c(NS(=O)(=O)c2ccc(Cl)s2)c1 -0.929%
Cc1cc(NC(=O)NC(=O)c2ccccc2NC(=O)C(C)N)ccc1Oc1ncc(Br)cn1 (stereo not drawn) -14.1%
COc1ccc(C(=O)C(C)[n+]2ccc(C)c3ccccc32)cc1[N+](=O)[O-] (stereo not drawn) 2.06%
Cc1ccc(Cn2c(SCc3ccc(C(=O)NC4CCCC4)cc3)nc3ccncc32)cc1 3.2% [at 46.1 µM]
COc1cc(C2Sc3ccccc3NC3=C2C(=O)OC3)cc(OC)c1OC (stereo not drawn) -3.73%
COc1cc2ccccc2cc1C(=O)N/N=C/c1cccs1 -8.47%
NC(=O)c1cccc(-c2ccnc3c2CC(C(=O)NCc2ccco2)O3)c1 (stereo not drawn) -1.78%
Cc1ccc(C(=O)c2cc([N+](=O)[O-])ccc2N2CCN(C)CC2)cc1 -1.12%
O=C(CSc1n[nH]c(-c2ccccn2)n1)Nc1ccc(Cl)cc1 3.07% [at 46.1 µM]
COc1ccc(NC(=O)c2cccc3ccccc23)cc1 -0.0498%
Cc1cc2nc(-c3ccc(SCC(=O)Nc4ccc(S(=O)(=O)N5CCCC5)cc4)nc3)[nH]c2cc1C -11% [at 46.1 µM]
COc1cc(C2c3cc4c(cc3OC(C)(N3CCCC3)C2C)OCO4)cc(OC)c1OC (stereo not drawn) -11.6%
COc1cc(/C=N/Nc2cc(C)nc(NS(=O)(=O)c3ccccc3)n2)ccc1O 7.07% [at 46.1 µM]
CC(/C=N/NC(=O)c1cc(-c2ccc3ccccc3c2)n[nH]1)=C\c1ccco1 -19.6%
COc1cc(OC)cc(C(=O)N/N=C/c2ccc(OC)c(COc3ccc4ccccc4c3)c2)c1 0.593%
Cc1ccc(N2C(=O)CS/C2=C(\C(Cl)=C(Cl)Cl)[N+](=O)[O-])cc1 9.88% [at 46.1 µM]
Cn1c(-c2ccccc2)cc2c3no[n+]([O-])c3ccc21 -7.06%
O=C(NC(=S)Nc1c(Cl)cc(Cl)cc1Cl)c1ccccc1 7.49% [at 46.1 µM]
C/C(=N\Nc1nc(C)cc(-c2ccccc2)n1)c1ccc(F)cc1 9.12% [at 46.1 µM]
Cc1ccc(C(=O)CSC2=C(C#N)C(c3ccco3)C3=C(CCCC3=O)N2)cc1 (stereo not drawn) -2.89%
O=C(N/N=C/c1ccc2c(c1)OCO2)c1cccc2ccccc12 -1.42%
CN(C)/C=N/C1=C(C#N)C(c2cccs2)c2ccc3ccccc3c2O1 (stereo not drawn) -4.1%
COc1cc(-c2cc(NC=O)c3ncc(-c4ccc(C(C)=O)cc4)n3c2)cc(OC)c1OC 0.567%
CC1C/C(=C/c2cccs2)C(=O)/C(=C/c2cccs2)C1 (stereo not drawn) 2.31%
Cc1ccc(S(=O)(=O)N2CCCCC2CCNC(=O)C(=O)NCc2ccco2)cc1 (stereo not drawn) 1.61%
N#Cc1c(NC(=O)c2ccc([N+](=O)[O-])o2)sc2c1CCC2 0.738%
O=C(COc1ccccc1-c1ccccc1)NN=C1CCCC1 -2.76%
CCN(CC)c1ccc(NC(=O)c2ccc(=O)[nH]c2)cc1S(=O)(=O)Nc1ccc(OC)cc1 -8.67%
COc1ccc(-c2cnnc(N/N=C/c3ccc(O)c(OC)c3)n2)cc1 -16.7%
Cc1ccc(CSc2nc(-c3ccc(C(C)(C)C)cc3)nc3cc(=O)[nH]n23)cc1 0.591% [at 46.1 µM]
COc1ccc(NC(=O)C2Cc3c(-c4cccc(NC(C)=O)c4)ccnc3O2)cn1 (stereo not drawn) -12.3%
Cc1cccc(C(=O)Nc2nnc(C3=COCCO3)o2)c1 7.13% [at 46.1 µM]
O=C1N/C(=C\c2ccccc2)c2ccccc21 -6.2%
CCOc1ccc(CN2C(=O)c3ccccc3Sc3ccc(C(=O)O)cc32)cc1 0.283% [at 46.1 µM]
CCc1ccc2nc(SCC(=O)Nc3ccccc3N3CCOCC3)c(C#N)cc2c1 -24.4% [at 46.1 µM]
COc1ccc(-c2n[nH]c3c2CN(C(=O)c2ccc(OC)c(OC)c2)CC3)cc1 1.56%
O=C(Nc1nc2ccc(S(=O)(=O)N3CCCC3)cc2s1)C1CCCCC1 -0.031%
CCN(CC)c1ccc2cc(-c3nc4sc5c(c4c(=O)[nH]3)CCC(C(C)(C)C)C5)c(=O)oc2c1 (stereo not drawn) -8.91% [at 46.1 µM]
Cc1ccc2c(Cl)c(C)c(N3CCCC3)nc2n1 0.2% [at 46.1 µM]
CC(/C=N/NC(=O)c1cc(-c2ccccc2)nc2ccccc12)=C\c1ccco1 -8.64%
CC(=O)/C(=C\N(C)C)Sc1ccc(Cl)cc1 1.16%
COc1ccc(-c2cc3ccccc3oc2=O)cc1NC(=S)NC(=O)c1ccc2c(c1)OCCO2 -29.6% [at 46.1 µM]
Cc1ccc(C=Nc2ccccc2C(N)=O)s1 -5.29%
CCCC(=O)NC(c1ccc(OC)cc1)c1ccc2cccnc2c1O (stereo not drawn) 2.17% [at 46.1 µM]
COc1ccc(-c2cnc3c(c2)CCC3(C#N)C#N)cc1 -12.3%
Cc1sc2ncn(CC(=O)NCc3ccccc3)c(=O)c2c1C -0.561%
O=C(Nc1ccc(Cl)cc1)Nc1ccon1 -6.36%
CC1C/C(=N\NC(N)=S)c2cc(Cl)ccc2S1 (stereo not drawn) 6.57% [at 46.1 µM]
COC(=O)c1ccc(Oc2cc(C)nc(SC)n2)cc1 -10.7%
Cn1c(=O)c2c(nc(NC3CCCC3)n2C)n(C)c1=O -11.2% [at 46.1 µM]
COc1ccc(/C=N\NC(=O)c2ccccc2F)cc1COc1ccc(F)cc1F -9.87%
COc1ccc(C(=O)c2cc([N+](=O)[O-])ccc2N2CCCC2)cc1 -0.081%
Nc1cccc(CCc2nc3cc4ccccc4cc3[nH]2)c1 -1.81%
CSC1=NC(C(Cl)(Cl)Cl)N=C(c2ccccc2)N1 (stereo not drawn) -0.698%
Cc1ccccc1OCC(=O)N/N=C/c1ccc(N(C)C)cc1 -12.3%
COc1ccc(/C=N/NC(=O)c2cc(OC)c(OC)c(OC)c2)cc1CN1CCc2cc(OC)c(OC)cc2C1C (stereo not drawn) -2.3%
COc1ccc(C(=S)N2CCN(c3cccc(Cl)c3)CC2)c(OC)c1 0.538%
COc1cccc2sc(Nc3nc(-c4cc5ccccc5oc4=O)cs3)nc12 -3.79%
O=C(O)CSc1c2ccccc2cc2ccccc12 -2.38%
O=C(c1cc(-c2ccncc2)nc2ccccc12)N1CCN(c2ccccn2)CC1 -7.38%

Potency, active:
CC1CC(C)CN(CC(=O)c2c[nH]c3ccccc23)C1 (stereo not drawn) 18.4 µM
CCN(CC)c1ccc(/C=C/c2cc(-c3ccccc3)c3ccccc3n2)cc1 11.2 µM
COc1ccc(NS(=O)(=O)c2cc([N+](=O)[O-])ccc2N/N=C/c2c(C)[nH]c3ccccc23)cc1 14.6 µM
CC1=C/C(=C\C=C(C#N)C#N)N(C)c2ccccc21 2.59 µM
Nc1nc(-c2cc(O)ccc2[N+](=O)[O-])cc(-c2ccccc2)c1[N+](=O)[O-] 15.8 µM
CCOc1ccc(-c2cc(C(F)(F)F)c(C#N)c(SCC(=O)Nc3ccccc3)n2)cc1 18.4 µM
COc1ccc(/C=C2\C(=O)NC(=S)N2C(=O)c2ccc(F)cc2)cc1 8.2 µM
CCOC(=O)C1C(=O)C=C(/C=C/c2ccc(N(C)C)cc2)CC1c1ccccc1 (stereo not drawn) 6.51 µM
COc1cc(/C=C(\C#N)c2nc3ccccc3s2)ccc1OCC(=O)Nc1ccccc1 17.7 µM
CC[n+]1ccc(/C=C/c2c[nH]c3ccccc23)cc1 14.6 µM
CN(C)c1ccc(/C=C2\SC(=S)N(Nc3ncc(C(F)(F)F)cc3Cl)C2=O)cc1 3.66 µM
COc1ccc(NC(=O)CSc2ccc3c4c(cccc24)C(=O)c2ccccc2-3)cc1 7.31 µM
COc1ccc2c(c1)c1nc3ccccc3nc1n2CC(=O)OC(C)C 3.66 µM
Cc1cc2nc3s/c(=C/c4ccc(-c5ccccc5C(=O)O)o4)c(=O)n3c2cc1C 20.6 µM
CN1C(=O)/C(=C/c2ccccc2OCc2ccc(F)cc2)N(C)C1=S 23.1 µM
COc1cc(Br)c(/C=C(\C#N)c2nc3ccccc3[nH]2)cc1OC 18.4 µM
Cc1c2ccccc2nc2c(F)c(NC(C)C)c(F)c(F)c12 10.3 µM
CN(C)S(=O)(=O)c1ccc2c(c1)/C(=C/c1cc3c([nH]1)CCCC3)C(=O)N2 2.23 µM
Oc1sc(C=Nc2ccc(F)cc2)c2ccccc12 2.91 µM
Cc1ccc2nc(/C(C#N)=C/c3ccc(-c4ccc(F)cc4F)o3)[nH]c2c1 23.1 µM
CN(C)c1ccc(/C=C(/C#N)C(=O)NCc2ccccc2)o1 14.6 µM
N#CC(C(=O)NCc1ccccc1)c1nc2ccccc2nc1N1CCCC1 (stereo not drawn) 18.4 µM
COc1ccccc1NS(=O)(=O)c1cc([N+](=O)[O-])ccc1N/N=C/c1c(C)[nH]c2ccccc12 2.8 µM
Cc1cc(N2CCCC2)ccc1/C=C1/C(=O)N(C)C(=S)N1C 18.4 µM
CCN1/C(=C/c2ccc3ccccc3[n+]2CC)C=Cc2ccccc21 9.2 µM
COc1ccc(NC(=O)c2sc3nc(C(F)(F)F)cc(C)c3c2N)cc1OC 23.1 µM
C(=Cc1c[nH]c2ccccc12)c1nccc2ccccc12 18.4 µM
COc1ccccc1NS(=O)(=O)c1cc([N+](=O)[O-])ccc1N/N=C/c1c[nH]c2ccccc12 16.4 µM
CCN(CC)c1ccc(/C=C/c2ccncc2)cc1 16.4 µM
O=C(NNC1=Nc2cccc3cccc1c23)c1ccc(Br)cc1 18.4 µM
N#C/C(=C/c1ccc(N2CCCCCC2)o1)c1ccc(Cl)cc1 0.651 µM
CCN(Cc1ccccc1)c1ccc(/C=C/c2nccc3ccccc23)cc1 20.6 µM
Cn1cc(/C=C/c2ccnc3ccccc23)c2ccccc21 23.1 µM
COc1ccc(C2CC(c3ccncc3)=NN2c2ccc(S(N)(=O)=O)cc2)cc1 (stereo not drawn) 10.3 µM
CC(=O)c1sc2nc(-c3cccs3)cc(C(F)(F)F)c2c1N 7.31 µM
CCN(CC)c1ccc2cc(-c3nnc(-c4ccccc4)o3)c(=O)oc2c1 0.627 µM
COc1cccc(/C(O)=C/c2nc3ccc(C(=O)NCCc4ccc(Cl)cc4)cc3[nH]c2=O)c1 16.4 µM
O=C(C[n+]1cccc2cc(Cl)ccc21)c1ccc(I)cc1 20.6 µM
Cc1ccc2nccc(/C=C/c3ccc(N(C)C)cc3)c2c1 16.4 µM
CCOC(=O)c1c(C)sc(-c2c(-c3ccccc3)[nH]c3[nH]c(=O)[nH]c(=O)c23)c1O 7.31 µM
